14 molecules from PubChem BioAssay (Tox21) can be followed below.

The nature of assay [1]: qHTS assay to identify small molecule antagonists of the estrogen related receptor signaling pathway with the pleiotropic PPARgamma coactivator (PGC) from Tox21 10K library (AID 1224841; call rule not given here; also: actives are mostly falling curves and most rising ones were filed inactive; nearly all actives have a fitted effect of over 50% in size; also: potency is read from the fitted curve at half-maximal effect; as to activity, negative = inhibition: series mostly up to about 92 µM). In short, it runs like this:
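In the PGC/ERR line, DMSO solutions of test chemicals are pin-delivered to 2,000 cells/well six hours after dispensing. Following eighteen hours' incubation, One-Glo reagent is added and luminescence recorded.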

For assay [2], the target named is Thyrotropin receptor (Homo sapiens) (UniProt P16473). Nature of the assay: qHTS assay to identify small molecule agonists of the thyroid stimulating hormone receptor (TSHR) signaling pathway (AID 1224843; calls by dose curve; also: nearly all actives have a fitted effect of over 45% in size; also: potency is read from the fitted curve at half-maximal effect). In short, it runs like this: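 HEK293/TSHR, 800 cells/well; cpd 30 min RT; add cAMP-d2 + anti-cAMP-cryptate, 1 h RT; fluorescence read on plate reader. 15-pt titration, n=3.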

A short description of assay [3]: qHTS RealTime-Glo MT Cell Viability Assay in HEK293 cells - 8 hour (AID 1224887). Also: nearly all actives have a fitted effect of over 50% in size. Also: potency is read from the fitted curve at half-maximal effect. As to activity change, negative = cytotoxicity: top concentration of the series differs between compounds. Put shortly: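 Measured as luminescence from the same continuously cultured HEK293 wells at successive time points (0, 8, 16, 24, 32, 40 h) after compound addition. Reagent present from seeding; dosing at 5 h; incubation 37 C.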
Assay [4] is described as follows: qHTS assay to identify small molecule agonists of the progesterone receptor (PR) signaling pathway - cell viability counter screen (AID 1346799; calls by dose curve; also: nearly all actives have a fitted effect of over 45% in size; also: potency is read from the fitted curve at half-maximal effect). Put shortly: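 Counter screen for cytotoxicity: compound-treated PR-UAS-bla HEK293T cells (16 hr, 37C, 5% CO2) were assayed with CellTiter-Glo, luminescence measured after 30 min at room temperature.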
Assay [5] in a line: qHTS assay for small molecules that induce genotoxicity in human embryonic kidney cells expressing luciferase-tagged ATAD5 (AID 651632). Also: nearly all actives have a fitted effect of over 15% in size. In short, it runs like this:
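Test compounds were delivered by pin tool onto HEK293T reporter cells (2,000/well) expressing ATAD5 fused to luciferase. After 16 hr at 37C, 5% CO2, Amplite was added for 30 min at room temperature and luminescence was measured.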

A short description of assay [6]: qHTS assay to test for compound auto fluorescence at 590 nm (red) in HepG2 cells (AID 720674). In short, it runs like this:
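Fluorescence at 590 nm emission following 540 nm excitation was recorded from HepG2 wells one hour after compound transfer, with DMSO-only wells as vehicle and Rose Bengal sodium equivalency as the scale.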

Assay [7] is described as follows: qHTS assay to test for compound auto fluorescence at 460 nm (blue) in HEK293 cells (AID 720678). In short, it runs like this:
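HEK293, 2,000 cells/well, 10% dialyzed FBS; attach 4-5 hr 37C; pin compound or DMSO; o/n 37C/5% CO2; fluorescence 405/460 nm; triamterene-equivalent units.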

The nature of assay [8]: qHTS assay to test for compound auto fluorescence at 460 nm (blue) in HEK293 cell free culture (AID 720681). In short, it runs like this:
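Compounds were added to cell-free DMEM with 10% FBS and fluorescence read directly. The blue channel used 405 nm excitation and 460 nm emission, with triamterene as the reference fluorophore.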

The nature of assay [9]: qHTS assay to test for compound auto fluorescence at 535 nm (green) in HEK293 cell free culture (AID 720682). Put shortly: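 Steps: dispense DMEM/10% FBS into empty wells; pin in compound or DMSO; measure fluorescence at 485/535 nm. Values are fluorescein equivalents.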
Assay [10] is described as follows: qHTS assay to test for compound auto fluorescence at 590 nm (red) in HEK293 cell free culture (AID 720683). In short, it runs like this:
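Cell-free wells of DMEM with 10% FBS received compound, and intrinsic fluorescence was read at excitation/emission 540/590 nm. Values expressed as equivalence to Rose Bengal sodium.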

Assay [11] is described as follows: qHTS assay to test for compound auto fluorescence at 590 nm (red) in HepG2 cell free culture (AID 720684). In short, it runs like this: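 Rose Bengal sodium served as the reference for red signal. Test compounds were dispensed into serum-containing MEM (10% FBS) without cells, and plates were read at 540/590 nm.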
A short description of assay [12]: qHTS assay to test for compound auto fluorescence at 460 nm (blue) in HepG2 cell free culture (AID 720685). Put shortly: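 Cell-free plates of MEM plus 10% FBS received 23 nL compound or DMSO vehicle; blue-channel (405/460 nm) intensity scored against triamterene as reference fluorophore.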
The nature of assay [13]: qHTS assay to test for compound auto fluorescence at 535 nm (green) in HepG2 cell free culture (AID 720686).
Assay [14] is described as follows: qHTS assay to test for compound auto fluorescence at 460 nm (blue) in HepG2 cells (AID 720687). In short, it runs like this: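 HepG2 cells in MEM with 10% FBS, attached overnight at 37 C, were exposed to compound or DMSO for 1 hr at 37 C, 5% CO2. Blue fluorescence was read at 405/460 nm, with triamterene as reference fluorophore.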
Assay [15] in a line: qHTS assay for identifying genotoxic compounds that show differential cytotoxicity against isogenic chicken DT40 cell lines with known DNA damage response pathways - Rev3 mutant cell line (AID 743014). Also: nearly all actives have a fitted effect of over 55% in size. Also: potency is read from the fitted curve at half-maximal effect.
The nature of assay [16]: qHTS assay to identify small molecule agonists of H2AX - cell viability counter screen (AID 1224847; calls by dose curve; also: nearly all actives have a fitted effect of over 30% in size; also: potency is read from the fitted curve at half-maximal effect; as to activity change, negative = cytotoxicity: top concentration of the series differs between compounds). Put shortly: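 We seed wild-type CHO-K1 cells overnight, treat them for 3 hr at 37C with compounds in 15-concentration series, and quantify remaining viability by CellTiter-Glo luminescence.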
Assay [17] concerns the target Estrogen receptor (Homo sapiens) (UniProt P03372). The assay can be described thus: qHTS assay to identify small molecule antagonists of the estrogen receptor alpha (ER-alpha) signaling pathway using the BG1 cell line in the presence of 0.1 nM 17-beta-estradiol (AID 1259244). Also: nearly all actives have a fitted effect of over 50% in size. Also: potency is read from the fitted curve at half-maximal effect. In short, it runs like this:
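Seeding of stripped-serum-adapted VM7Luc4E2 cells, 24 h attachment, compound transfer, then 0.1 nM final 17beta-estradiol; after 22 h incubation, ONE-Glo reagent and luminescence reading.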

The target in assay [18] is Estrogen receptor beta (Homo sapiens) (UniProt Q92731). The assay can be described thus: qHTS assay to identify small molecule agonists of the estrogen receptor beta (ER-beta) signaling pathway (AID 1259377; active = well fitted activation curve with a large enough effect in the signal ratio in the repeat runs, not every such curve was filed as active; the % refers to the signal ratio). Put shortly: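 A UAS-controlled beta-lactamase reporter in ER-beta-UAS-bla HEK293T cells reports receptor activation. Compounds act for 16 hr at 37C in 2% charcoal-stripped serum, and a FRET substrate is read by fluorescence after 2 hours.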

Assay [19] deals with Thyrotropin-releasing hormone receptor (Homo sapiens) (UniProt P34981). Nature of the assay: qHTS assay to identify small molecule antagonists of the thyrotropin-releasing hormone receptor (TRHR) signaling pathway (AID 1346877; active = well fitted inhibition curve with a large enough effect in the repeat runs, not every such curve was filed as active; also: series mostly up to about 51 µM). Put shortly: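 Human TRHR in HEK293 cells; inhibition of the intracellular calcium rise triggered by 1 nM TRH was followed by fluorescence over 3 min. Compounds were run at 15 concentrations, three replicates each.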

Assay [20] can be described thus: qHTS assay to identify small molecule agonists of the estrogen receptor beta (ER-beta) signaling pathway - cell viability counter screen (AID 1259380). Also: nearly all actives have a fitted effect of over 30% in size. Also: potency is read from the fitted curve at half-maximal effect. Put shortly: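 In this qHTS counter screen, HEK293T cells carrying an ER-beta/UAS beta-lactamase reporter, grown in 2% charcoal-stripped FBS, received compound for 16 hr; ATP-based CellTiter-Glo luminescence was then read after 30 min at room temperature.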

“And” between values parts separate entries of the source, which are not always exact repeats. Equal values may be shown once. Values without a mark were called inactive. Results filed as inconclusive are left out. The source made the active and inactive calls. Unless noted, calls follow the shape of the dose curve; as a rule, active = well fitted curve in the direction sought with a large enough effect in the repeat runs; inconclusive = weak or mixed curves; inactive = no such curve, though single readings can be large; an effect the other way counts as inactive or inconclusive.
% is scaled to controls: 0 for no effect and ±100 for the full control effect.

Estrogen receptor (Homo sapiens), sequence (P03372 whole entry, looked up): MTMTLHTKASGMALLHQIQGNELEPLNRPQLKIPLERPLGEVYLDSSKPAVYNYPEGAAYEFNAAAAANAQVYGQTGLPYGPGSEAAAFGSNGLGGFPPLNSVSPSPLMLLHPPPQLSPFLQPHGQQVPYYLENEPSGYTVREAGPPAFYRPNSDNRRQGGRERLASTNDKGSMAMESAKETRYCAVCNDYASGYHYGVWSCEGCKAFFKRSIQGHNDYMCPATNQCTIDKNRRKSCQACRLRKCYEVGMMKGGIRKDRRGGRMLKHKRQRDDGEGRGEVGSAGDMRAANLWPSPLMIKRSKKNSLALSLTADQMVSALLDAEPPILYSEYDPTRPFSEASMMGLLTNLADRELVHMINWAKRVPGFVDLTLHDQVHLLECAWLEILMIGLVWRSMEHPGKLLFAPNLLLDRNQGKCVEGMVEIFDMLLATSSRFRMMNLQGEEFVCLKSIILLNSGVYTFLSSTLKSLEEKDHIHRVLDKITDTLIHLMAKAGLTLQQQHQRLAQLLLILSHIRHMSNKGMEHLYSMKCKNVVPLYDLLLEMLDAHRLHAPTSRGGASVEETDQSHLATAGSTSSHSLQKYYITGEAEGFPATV
Thyrotropin-releasing hormone receptor (Homo sapiens), sequence (P34981 whole entry, looked up): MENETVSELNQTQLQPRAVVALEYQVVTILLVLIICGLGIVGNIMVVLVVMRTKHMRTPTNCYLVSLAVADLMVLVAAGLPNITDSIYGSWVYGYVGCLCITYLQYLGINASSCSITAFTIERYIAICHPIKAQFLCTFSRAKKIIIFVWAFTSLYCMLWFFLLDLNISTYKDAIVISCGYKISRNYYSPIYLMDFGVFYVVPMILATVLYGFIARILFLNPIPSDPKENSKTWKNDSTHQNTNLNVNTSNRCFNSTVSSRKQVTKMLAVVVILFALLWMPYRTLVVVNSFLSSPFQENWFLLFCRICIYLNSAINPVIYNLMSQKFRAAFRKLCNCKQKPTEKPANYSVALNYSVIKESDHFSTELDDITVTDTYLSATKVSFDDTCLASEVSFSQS
Estrogen receptor beta (Homo sapiens), sequence (Q92731 whole entry, looked up): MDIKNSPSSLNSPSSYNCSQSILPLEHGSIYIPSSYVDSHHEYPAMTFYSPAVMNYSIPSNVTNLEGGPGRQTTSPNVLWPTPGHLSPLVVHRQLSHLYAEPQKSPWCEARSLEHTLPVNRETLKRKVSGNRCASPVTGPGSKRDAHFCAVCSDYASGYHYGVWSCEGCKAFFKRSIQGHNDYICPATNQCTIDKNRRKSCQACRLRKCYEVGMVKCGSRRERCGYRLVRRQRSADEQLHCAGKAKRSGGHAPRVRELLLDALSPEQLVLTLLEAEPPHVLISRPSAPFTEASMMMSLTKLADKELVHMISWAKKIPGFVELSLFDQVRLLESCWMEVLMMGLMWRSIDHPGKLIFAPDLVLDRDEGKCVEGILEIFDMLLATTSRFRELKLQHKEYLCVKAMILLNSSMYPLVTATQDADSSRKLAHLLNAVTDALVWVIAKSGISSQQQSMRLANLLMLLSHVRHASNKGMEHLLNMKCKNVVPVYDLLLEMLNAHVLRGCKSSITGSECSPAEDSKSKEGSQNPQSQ
Thyrotropin receptor (Homo sapiens), sequence (P16473 whole entry, looked up): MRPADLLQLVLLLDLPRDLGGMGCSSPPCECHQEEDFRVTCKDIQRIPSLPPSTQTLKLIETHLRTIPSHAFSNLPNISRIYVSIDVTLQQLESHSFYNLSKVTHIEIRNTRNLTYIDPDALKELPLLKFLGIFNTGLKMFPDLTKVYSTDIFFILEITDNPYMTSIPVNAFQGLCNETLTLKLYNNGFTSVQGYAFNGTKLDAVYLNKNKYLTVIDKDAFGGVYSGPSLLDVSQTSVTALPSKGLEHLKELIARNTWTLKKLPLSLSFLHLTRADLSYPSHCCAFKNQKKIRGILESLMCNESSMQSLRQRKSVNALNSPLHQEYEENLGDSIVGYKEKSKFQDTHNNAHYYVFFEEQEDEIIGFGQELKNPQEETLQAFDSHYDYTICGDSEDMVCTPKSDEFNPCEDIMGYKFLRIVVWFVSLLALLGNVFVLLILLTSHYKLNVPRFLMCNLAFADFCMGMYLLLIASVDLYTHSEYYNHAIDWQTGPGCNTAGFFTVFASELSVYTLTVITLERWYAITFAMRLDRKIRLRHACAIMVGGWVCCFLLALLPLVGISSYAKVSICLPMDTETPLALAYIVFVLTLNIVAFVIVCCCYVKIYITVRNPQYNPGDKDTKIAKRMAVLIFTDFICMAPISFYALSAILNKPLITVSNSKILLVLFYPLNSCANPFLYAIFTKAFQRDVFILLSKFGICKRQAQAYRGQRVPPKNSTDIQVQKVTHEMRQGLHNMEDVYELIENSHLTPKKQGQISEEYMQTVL

With `Oc1c(I)cc(I)cc1I`, the Potency in assay [1] is 61.1 µM (active). The Potency entry in [2], in [3] and in [4] was “inactive” each time.

On to `CCOC(=O)C(O)(c1ccc(Cl)cc1)c1ccc(Cl)cc1`, for which the Potency result in assay [5], in assay [7], in [8], in [9], in [12] and in [13] was “inactive” each time. In addition, in [14], the Potency result was “inactive”. In addition, the outcome in assay [6], in assay [10], in assay [11], in assay [18] and in assay [19] was inactive. For the same molecule, the Potency in assay [15] is 2.19 µM (active) and 24.3 µM (active); in assay [16] it was 90.7 µM (active) and 56.6 µM (active); in [3], 22.1 µM (active); in assay [17], 61.1 µM (active).

With `c1ccc2c(c1)Sc1ccccc1N2CC1CN2CCC1CC2` (centres undefined), the Potency entry in assay [5], in assay [7], in [8], in assay [9], in assay [12] and in assay [14] was “inactive” each time. Besides, the Potency result in [1] was “inactive”. The call in assay [6], in assay [10] and in assay [11] was inactive. Further, the Potency in [15] was 11.9 µM (active); in assay [20] it was 23.7 µM (active); in assay [4], 13.3 µM (active).

Take `OCC(c1ccc(Cl)cc1)c1ccc(Cl)cc1`: the Potency entry in assay [5], in [7], in [8], in [9], in assay [12] and in assay [13] was “inactive” in each case. Besides, the Potency result in [14] and in assay [4] was “inactive” in each case. Moreover, the call in assay [6], in assay [10], in assay [18] and in [19] was inactive. The Potency in assay [15] was 1.93 µM (active); in assay [16], 89.8 µM (active); in [3], 34.7 µM (active); in assay [20], 54.5 µM (active).

Take `Cc1ccc2nc3sc(=O)sc3nc2c1`: in assay [2], the activation was -7.09% [at 19 µM]. The activity change, negative = cytotoxicity in assay [16] is 0.633% [at 31.6 µM]; in assay [3], 4.11% [at 15.8 µM]; in assay [4], -2.84% [at 19 µM]. The activity change, negative = inhibition in assay [17] was -0.302% [at 19 µM]. The activity, negative = inhibition in assay [19] is 3.17% [at 10.5 µM].

Regarding `CCN(CC)C(=O)Cl`, the Potency result in [1], in [2], in [16], in [3], in assay [17] and in assay [20] was “inactive” each time. In addition, in [4], the Potency result is “inactive”. The outcome in assay [18] and in assay [19] was inactive.

As for `O=C1C(I)=CC(=C(c2cc(I)c(O)c(I)c2)c2ccccc2C(=O)O)C=C1I`, the Potency entry in assay [5], in [7], in [8], in [9], in assay [12] and in assay [13] was “inactive” in each case. Also, the Potency result in assay [14], in assay [15], in [2], in assay [3] and in [17] was “inactive” each time. Moreover, the call in assay [6], in [10] and in assay [11] was inactive. The Potency in [20] was 9.44 µM (active).

For the molecule `OC(Cc1ccccc1Cl)(Cn1[nH]cnc1=S)C1(Cl)CC1` (centres undefined), the Potency result in assay [2] was “inactive”. Besides, the outcome in assay [19] was inactive.

In the case of `ClC1=C(Cl)[C@]2(Cl)[C@@H]3[C@@H](Cl)[C@H]4O[C@H]4[C@@H]3C1(Cl)C2(Cl)Cl`, the Potency entry in assay [5], in assay [7], in assay [9], in [12], in [13] and in [14] was “inactive” throughout. Also, the Potency result in assay [1] is “inactive”. Further, the result in assay [6], in assay [10], in assay [11] and in [18] was inactive. Moreover, the results for the Potency in assay [15] and in assay [16] were 34.4 µM (active) and 113 µM (active), respectively.

On to `Nc1ccc([N+](=O)[O-])cc1`, for which the molecule was classed as inactive in assay [6], in [10] and in [11]. In addition, the Potency result in [7], in assay [8], in [9], in assay [12], in assay [13] and in assay [14] was “inactive” throughout. Moreover, the Potency entry in assay [1] was “inactive”. The Potency in assay [15] was 13.3 µM (active); in assay [16], 101 µM (active); in [3] it was 21.9 µM (active); in [20], 27.3 µM (active); in [4], 7.7 µM (active).

On to `Cc1nnc2n1-c1sc(CCc3ccc(CC(C)C)cc3)cc1C(c1ccccc1Cl)=NC2C` (centres undefined), for which the Potency result in [5], in assay [8], in assay [9], in assay [12], in assay [13] and in assay [14] was “inactive” throughout. The outcome in assay [6], in [10], in assay [11], in assay [18] and in [19] was inactive. In addition, the Potency was 16.8 µM (active) in assay [15]; 10.6 µM (active) in assay [1]; 18.8 µM (active) in [2]; 21.3 µM (active) in [3]; 29.8 µM (active) in [17]; 29.8 µM (active) in assay [20].

In the case of `Cc1ccc(N(SC(F)(Cl)Cl)S(=O)(=O)N(C)C)cc1`, the Potency result in [5], in [7], in assay [8], in assay [9], in assay [12] and in assay [13] was “inactive” throughout. For the same molecule, the Potency result in assay [14] and in assay [4] was “inactive” throughout. Moreover, the molecule was classed as inactive in [6], in assay [10], in assay [11] and in assay [18]. Moreover, the Potency in [15] was 0.122 µM (active); in assay [1] it was 24.3 µM (active); in assay [16], 89.8 µM (active); in assay [3] it was 12.3 µM (active); in assay [20], 54.5 µM (active).

Consider `CNC(=O)Oc1cc(C)c(SC)c(C)c1`, for which the Potency result in assay [2], in assay [16] and in [4] was “inactive” throughout. The molecule was called inactive in assay [19].

Consider `N#Cc1cc([N+](=O)[O-])ccc1N`, for which the Potency entry in assay [2], in assay [3], in assay [17], in assay [20] and in assay [4] was “inactive” in each case. The molecule was classed as inactive in assay [18] and in assay [19].
